# Laboratory results as given in PubChem BioAssay (NCI).
# The panel holds about 83,000 compounds, 20% with a hit somewhere; the sample as a whole holds those more often.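 48-hour exposure, single concentration, 96-well plates; percent growth endpoint where 0 means no net growth. Active: below 10.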 Values without a mark were called inactive. Calls of active or inactive are those of the source.
# Assays:
# Experiment in all cases: NCI-60 one-dose screen, 48 h (100 = growth as untreated, 0 = no growth, -100 = all killed)
# Details in all cases: 10 µM
# K-562 leukemia = test system: K-562 leukemia
# MALME-3M melanoma = test system: MALME-3M melanoma
# MDA-MB-231 breast = test system: MDA-MB-231 breast
# RXF 393 renal = test system: RXF 393 renal
# SF-268 CNS = test system: SF-268 CNS
# SF-295 CNS = test system: SF-295 CNS
# SF-539 CNS = test system: SF-539 CNS
# UACC-257 melanoma = test system: UACC-257 melanoma
# M14 melanoma = test system: M14 melanoma
# HCT-15 colon = test system: HCT-15 colon
# HT29 colon = test system: HT29 colon
# SNB-75 CNS = test system: SNB-75 CNS
# SNB-19 CNS = test system: SNB-19 CNS
# U251 CNS = test system: U251 CNS
# PC-3 prostate = test system: PC-3 prostate
# SK-MEL-5 melanoma = test system: SK-MEL-5 melanoma
# UACC-62 melanoma = test system: UACC-62 melanoma
# LOX IMVI melanoma = test system: LOX IMVI melanoma
# SK-MEL-28 melanoma = test system: SK-MEL-28 melanoma
# SK-MEL-2 melanoma = test system: SK-MEL-2 melanoma
SMILES,growth (K-562 leukemia),growth (MALME-3M melanoma),growth (MDA-MB-231 breast),growth (RXF 393 renal),growth (SF-268 CNS),growth (SF-295 CNS),growth (SF-539 CNS),growth (UACC-257 melanoma),growth (M14 melanoma),growth (HCT-15 colon) [%],growth (HT29 colon),growth (SNB-75 CNS),growth (SNB-19 CNS) [%],growth (U251 CNS),growth (PC-3 prostate),growth (SK-MEL-5 melanoma),growth (UACC-62 melanoma),growth (LOX IMVI melanoma),growth (SK-MEL-28 melanoma) [%],growth (SK-MEL-2 melanoma)
O=c1oc2cc(OS(=O)(=O)c3ccccc3)ccc2c2c1CCCCC2,37.4%,66.7%,68.4%,64%,76.8%,59.8%,48.3%,50.8%,70.2%,42.2,10%,69.5%,77,34.4%,29.5%,26%,57.2%,63.8%,73.2,–
COc1cc(Cl)cc(-c2nn(-c3cccc(NC(=O)Nc4ccc(Cl)c(Cl)c4)c3)cc2-c2ccncc2)c1,10%,-19.8% (active),-21% (active),4.46% (active),25.3%,-2.42% (active),20.9%,-11.5% (active),18.7%,13.9,7.39% (active),16.2%,17.8,3.01% (active),-5.03% (active),3.51% (active),4.38% (active),9.24% (active),23.2,–
ClCC#CCSc1ncnc2c1ncn2CC#CCCl,17.5%,-46.3% (active),20.2%,-65.9% (active),-22.4% (active),8.11% (active),26%,55%,2.78% (active),30.1,17.7%,-57.5% (active),13.2,0.284% (active),32.3%,9.62% (active),19.2%,-35.5% (active),39.5,41.1%
Nc1c(C(=O)Nc2cccc3ccccc23)sc2nc3c(cc12)C(=O)CCC3,10.3%,59.9%,8.28% (active),-5.71% (active),36.1%,-1.44% (active),-13.1% (active),45%,12.6%,18.9,8.98% (active),20.7%,55.3,15.2%,22.6%,12.2%,43.2%,29.7%,42.8,35.5%
O=C(N/N=C/c1cc2ccccc2c2ccccc12)c1cc(O)c(O)c(O)c1,20.2%,49%,68.4%,75%,46.7%,88.8%,50%,75.3%,61%,60,94.8%,56.4%,50.6,20.3%,52.3%,52.9%,41.5%,47.2%,55.6,–
CCOCCOCCOCCOCCOCCOCCOCCOCCOCCO (tested in a mixture with another compound),4.03% (active),0.836% (active),10.5%,37.3%,21.8%,-29.2% (active),-10.1% (active),-7.19% (active),10.8%,22.1,-44% (active),32.8%,25.2,7.66% (active),9.21% (active),-81.6% (active),13.2%,-72.5% (active),36.5,-61.7% (active)
CCOC(=O)C(NC(=O)C(Cl)Cl)C(O)c1ccccc1 (configuration not stated),87.5%,108%,98.3%,78.7%,99.3%,76.1%,99.5%,105%,92.6%,117,107%,91.3%,101,101%,-0.104% (active),91.4%,94.2%,99.9%,144,–
CSc1nn(-c2ccccc2)c2ncnc(Oc3ccc(C)cc3)c12,88.9%,91.6%,66.9%,68.9%,90.7%,93.1%,94.5%,93%,90.5%,93.5,99.3%,75.1%,102,91.2%,82.5%,94.5%,99.6%,95%,99.5,75.3%
c1ccc(CNc2ncnc3scc(-c4cccs4)c23)nc1,42.7%,89.5%,59.9%,73.6%,79.7%,41.2%,72.7%,46.1%,70.7%,76,91.2%,64.6%,67.2,75.7%,58.6%,14.8%,56%,74.2%,96.7,72.2%
CN(C)c1ccc(-c2cc(-c3cccc(NS(C)(=O)=O)c3)nc(N)c2C#N)cc1,10.9%,-7.09% (active),-8.96% (active),20.3%,20.8%,0.228% (active),3.52% (active),80.4%,11.6%,24,8.8% (active),-2.46% (active),43.3,20.3%,10.4%,4.17% (active),47.4%,23.7%,69,–
COc1cc(-c2cc(/C=C/C(=O)c3ccc4c(c3)OCO4)[nH]n2)cc(OC)c1OC,22.3%,95.7%,64.5%,75.4%,85.3%,19.5%,3.66% (active),107%,101%,63.9,43%,69.7%,66.5,43%,59%,95.9%,78.9%,42.8%,94.3,–
C#Cc1ccc(-n2c(/C=C/c3ccc(O)c(OC)c3)nc3ncccc3c2=O)cc1,80%,95%,98.5%,100%,95%,104%,97.2%,87.8%,101%,90.5,112%,55.9%,96.2,94.1%,81.2%,94.2%,104%,93.5%,97.9,85.7%
O=S(=O)(NCCCNc1nccc(-c2c(-c3ccc(F)cc3)nc3sccn23)n1)c1ccc2ccccc2c1,3.75% (active),50.3%,34.9%,66.7%,40.3%,43.7%,85.3%,56.8%,47.7%,35.1,-7.72% (active),50.1%,82.4,27.4%,35.5%,43.4%,45%,37.3%,72.6,–
Nc1ccc2c(c1)Cc1cc(N)c(Br)cc1-2,99.7%,104%,116%,111%,109%,76.8%,83.1%,109%,102%,97.3,107%,67.1%,114,108%,96.9%,97.8%,96.7%,96.8%,115,116%
COc1ccc(Oc2nc(NC3CCCC3)nc(Sc3ccc(OC)cc3)n2)cc1,53.3%,69.6%,50.1%,74.1%,55.6%,67.4%,83.4%,87.3%,87.6%,43.9,43.7%,75.3%,90.9,44.4%,43%,45.7%,71.1%,72.6%,86,–
COc1cc(CNCCCCCCN2C(=O)c3cccc4cccc(c34)C2=O)ccc1O,35.3%,36.3%,81.5%,52%,88.7%,69%,85.3%,89.4%,78.2%,74.7,26.9%,67.1%,84.3,65.9%,51.4%,10.6%,80.5%,36.3%,18.7,120%
